Data from the supplement of paper PMC4466140.

Legend:
Test in all cases: SPOT peptide array binding signal intensity (averaged, normalized) (arbitrary units (background-subtracted, floor 0; scale differs between SH3 domains)); higher = stronger binding of the SH3 domain to the peptide
[1] = target: AgAbp1
Procedure, shortened: (§1)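 GST-fused SH3 domains from four yeast species were expressed in E. coli BL21(DE3), purified on glutathione Sepharose and incubated at 10 μg/ml overnight at 4°C in TBS-based blocking buffer on cellulose membranes carrying synthetic 15-mer peptides, with cysteines replaced by serines. Bound protein was detected with anti-GST antibody, an HRP anti-mouse secondary and luminol, then imaged and quantified with Genespotter. Binding signal is the normalized, background-subtracted spot intensity averaged over replicates, in arbitrary units that differ between domains.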

[2] = target: AgBbc1
Procedure, shortened: as §1

[3] = target: AgBem1-D1
Procedure, shortened: as §1

[4] = target: AgBzz1-D1
Procedure, shortened: as §1

[5] = target: AgBzz1-D2
Procedure, shortened: as §1

[6] = target: AgCyk3
Procedure, shortened: as §1

[7] = target: AgFus1
Procedure, shortened: as §1

[8] = target: AgHof1
Procedure, shortened: as §1

[9] = target: AgHse1
Procedure, shortened: as §1

[10] = target: AgLsb1
Procedure, shortened: as §1

[11] = target: AgLsb4
Procedure, shortened: as §1

[12] = target: AgMyo5
Procedure, shortened: as §1

[13] = target: AgNbp2
Procedure, shortened: as §1

[14] = target: AgRvs167
Procedure, shortened: as §1

[15] = target: AgSho1
Procedure, shortened: as §1

[16] = target: AgSla1-D1-D2
Procedure, shortened: as §1

[17] = target: AgSla1-D3
Procedure, shortened: as §1

[18] = target: CaAbp1-D1
Procedure, shortened: as §1

[19] = target: CaAbp1-D2
Procedure, shortened: as §1

[20] = target: CaBbc1
Procedure, shortened: as §1

[21] = target: CaBem1-D1
Procedure, shortened: as §1

[22] = target: CaBzz1-D1
Procedure, shortened: as §1

[23] = target: CaBzz1-D2
Procedure, shortened: as §1

[24] = target: CaCyk3
Procedure, shortened: as §1

[25] = target: CaFus1
Procedure, shortened: as §1

[26] = target: CaHof1
Procedure, shortened: as §1

[27] = target: CaHse1
Procedure, shortened: as §1

[28] = target: CaLsb1
Procedure, shortened: as §1

[29] = target: CaLsb4
Procedure, shortened: as §1

[30] = target: CaMyo5
Procedure, shortened: as §1

[31] = target: CaNbp2
Procedure, shortened: as §1

[32] = target: CaRvs167
Procedure, shortened: as §1

[33] = target: CaRvs167-3
Procedure, shortened: as §1

[34] = target: CaSho1
Procedure, shortened: as §1

[35] = target: CaSla1-D1-D2
Procedure, shortened: as §1

[36] = target: CaSla1-D3
Procedure, shortened: as §1

[37] = target: ScAbp1
Procedure, shortened: as §1

[38] = target: ScBbc1
Procedure, shortened: as §1

[39] = target: ScBem1-D1
Procedure, shortened: as §1

[40] = target: ScBzz1-D1
Procedure, shortened: as §1

[41] = target: ScBzz1-D2
Procedure, shortened: as §1

[42] = target: ScCyk3
Procedure, shortened: as §1

[43] = target: ScFus1
Procedure, shortened: as §1

[44] = target: ScHof1
Procedure, shortened: as §1

[45] = target: ScHse1
Procedure, shortened: as §1

[46] = target: ScLsb1
Procedure, shortened: as §1

[47] = target: ScLsb2
Procedure, shortened: as §1

[48] = target: ScLsb3
Procedure, shortened: as §1

[49] = target: ScLsb4
Procedure, shortened: as §1

[50] = target: ScMyo3
Procedure, shortened: as §1

[51] = target: ScMyo5
Procedure, shortened: as §1

[52] = target: ScNbp2
Procedure, shortened: as §1

[53] = target: ScPex13
Procedure, shortened: as §1

[54] = target: ScRvs167
Procedure, shortened: as §1

[55] = target: ScSho1
Procedure, shortened: as §1

[56] = target: ScSla1-D1-D2
Procedure, shortened: as §1

[57] = target: ScSla1-D3
Procedure, shortened: as §1

[58] = target: SpAbp1-D1
Procedure, shortened: as §1

[59] = target: SpBbc1
Procedure, shortened: as §1

[60] = target: SpBzz1-D1
Procedure, shortened: as §1

[61] = target: SpBzz1-D2
Procedure, shortened: as §1

[62] = target: SpCyk3
Procedure, shortened: as §1

[63] = target: SpHof1
Procedure, shortened: as §1

[64] = target: SpHof1-2
Procedure, shortened: as §1

[65] = target: SpHof1-3
Procedure, shortened: as §1

[66] = target: SpHse1
Procedure, shortened: as §1

[67] = target: SpLsb1
Procedure, shortened: as §1

[68] = target: SpLsb4
Procedure, shortened: as §1

[69] = target: SpMyo1
Procedure, shortened: as §1

[70] = target: SpNbp2
Procedure, shortened: as §1

[71] = target: SpPex13
Procedure, shortened: as §1

[72] = target: SpRvs167
Procedure, shortened: as §1

[73] = target: SpSla1-D1-D2
Procedure, shortened: as §1

[74] = target: SpSla1-D3
Procedure, shortened: as §1

SSSSTPPTLPPRRIE
SPOT peptide array binding signal intensity [1]: 7.5
SPOT peptide array binding signal intensity [2]: 673
SPOT peptide array binding signal intensity [3]: 42
SPOT peptide array binding signal intensity [4]: 49
SPOT peptide array binding signal intensity [5]: ≤ 0
SPOT peptide array binding signal intensity [6]: 2
SPOT peptide array binding signal intensity [7]: ≤ 0
SPOT peptide array binding signal intensity [8]: 55
SPOT peptide array binding signal intensity [9]: 42.5
SPOT peptide array binding signal intensity [10]: 1840
SPOT peptide array binding signal intensity [11]: 9180
SPOT peptide array binding signal intensity [12]: 93.5
SPOT peptide array binding signal intensity [13]: 10
SPOT peptide array binding signal intensity [14]: 2660
SPOT peptide array binding signal intensity [15]: 1
SPOT peptide array binding signal intensity [16]: ≤ 0
SPOT peptide array binding signal intensity [17]: ≤ 0
SPOT peptide array binding signal intensity [18]: 24
SPOT peptide array binding signal intensity [19]: 34.5
SPOT peptide array binding signal intensity [20]: 1390
SPOT peptide array binding signal intensity [21]: 4
SPOT peptide array binding signal intensity [22]: 16
SPOT peptide array binding signal intensity [23]: ≤ 0
SPOT peptide array binding signal intensity [24]: 2
SPOT peptide array binding signal intensity [25]: 77
SPOT peptide array binding signal intensity [26]: 8.75
SPOT peptide array binding signal intensity [27]: 731
SPOT peptide array binding signal intensity [28]: 57.5
SPOT peptide array binding signal intensity [29]: 7260
SPOT peptide array binding signal intensity [30]: ≤ 0
SPOT peptide array binding signal intensity [31]: 76.5
SPOT peptide array binding signal intensity [32]: 2810
SPOT peptide array binding signal intensity [33]: 0.25
SPOT peptide array binding signal intensity [34]: ≤ 0
SPOT peptide array binding signal intensity [35]: 138
SPOT peptide array binding signal intensity [36]: ≤ 0
SPOT peptide array binding signal intensity [37]: ≤ 0
SPOT peptide array binding signal intensity [38]: 61.5
SPOT peptide array binding signal intensity [39]: 8
SPOT peptide array binding signal intensity [40]: 3
SPOT peptide array binding signal intensity [41]: 2
SPOT peptide array binding signal intensity [42]: 2
SPOT peptide array binding signal intensity [43]: ≤ 0
SPOT peptide array binding signal intensity [44]: 122
SPOT peptide array binding signal intensity [45]: ≤ 0
SPOT peptide array binding signal intensity [46]: 2090
SPOT peptide array binding signal intensity [47]: 1570
SPOT peptide array binding signal intensity [48]: 11000
SPOT peptide array binding signal intensity [49]: 4800
SPOT peptide array binding signal intensity [50]: 111
SPOT peptide array binding signal intensity [51]: 17.5
SPOT peptide array binding signal intensity [52]: ≤ 0
SPOT peptide array binding signal intensity [53]: 2100
SPOT peptide array binding signal intensity [54]: 3870
SPOT peptide array binding signal intensity [55]: 56.5
SPOT peptide array binding signal intensity [56]: 6
SPOT peptide array binding signal intensity [57]: 1.75
SPOT peptide array binding signal intensity [58]: ≤ 0
SPOT peptide array binding signal intensity [59]: 0.5
SPOT peptide array binding signal intensity [60]: 219
SPOT peptide array binding signal intensity [61]: ≤ 0
SPOT peptide array binding signal intensity [62]: 4
SPOT peptide array binding signal intensity [63]: 4.5
SPOT peptide array binding signal intensity [64]: 12.2
SPOT peptide array binding signal intensity [65]: 10
SPOT peptide array binding signal intensity [66]: 16
SPOT peptide array binding signal intensity [67]: 3060
SPOT peptide array binding signal intensity [68]: 6340
SPOT peptide array binding signal intensity [69]: 594
SPOT peptide array binding signal intensity [70]: ≤ 0
SPOT peptide array binding signal intensity [71]: 4
SPOT peptide array binding signal intensity [72]: 3420
SPOT peptide array binding signal intensity [73]: ≤ 0
SPOT peptide array binding signal intensity [74]: ≤ 0
